The campaign covered roughly 39,000 compounds. About 1,500 (3.8%) were called active. The list comes from a sample in which actives are over-represented; it also holds similar structures and randomly drawn compounds.
Tested on: HSkMC (human skeletal muscle cells)
Assay: cytotoxicity call (relative viability < 0.9)
Settings: 10 µM

How did the cytotoxicity call turn out when `C[C@@H]1CN([C@@H](C)CO)C(=O)Cc2cc(NS(=O)(=O)c3cn(C)cn3)ccc2O[C@H]1CN(C)C` was run?
The cytotoxicity call was “inactive”.

For `Cc1ccc(S(=O)(=O)Nc2ccc3c(c2)C(=O)N([C@H](C)CO)C[C@H](C)[C@@H](CN(C)C(=O)Cc2ccccc2)OCCCC[C@@H](C)O3)cc1`, which cytotoxicity call is on record?
The cytotoxicity call was “inactive”.

With `Cc1cc(C(=O)Nc2cccc3c2O[C@H](CN(C)S(=O)(=O)c2ccccc2)[C@H](C)CN([C@@H](C)CO)C3=O)n(C)n1` as the compound, how does the cytotoxicity call read?
The cytotoxicity call was “inactive”.

For `CCn1ncc(Br)c1CN`, which cytotoxicity call is on record?
Its cytotoxicity call is “inactive”.

For `C=CC[C@H](CC(=O)N(CCO)Cc1ccccc1)C(=O)N[C@H](COC(=O)[C@H](CC=C)NC(=O)OCC1c2ccccc2-c2ccccc21)C(C)(C)C`, which cytotoxicity call is on record?
Its cytotoxicity call is “inactive”.

For `COc1ccc(CNC(=O)C[C@@H]2C[C@@H]3c4cc(NS(=O)(=O)c5ccc(F)cc5)ccc4O[C@@H]3[C@H](CO)O2)cc1`, which cytotoxicity call is on record?
Its cytotoxicity call is “inactive”.

How did the cytotoxicity call turn out when `C[C@H](CO)N1C[C@H](C)[C@H](CN(C)C(=O)NC2CCCCC2)Oc2cc(-c3cccnc3)ccc2S1(=O)=O` was run?
Its cytotoxicity call is “inactive”.

With `C[C@@H]1CN([C@@H](C)CO)C(=O)c2cc(NC(=O)Nc3cccc4ccccc34)ccc2O[C@@H](C)CCCCO[C@H]1CN(C)C` as the compound, how does the cytotoxicity call read?
Its cytotoxicity call is “inactive”.

Which cytotoxicity call does the source give for `C[C@@H]1CCCCO[C@H](CN(C)S(C)(=O)=O)[C@@H](C)CN([C@H](C)CO)C(=O)c2cc(NS(=O)(=O)c3ccc(F)cc3)ccc2O1` here?
Its cytotoxicity call is “inactive”.

`CCCNC(=O)N1C[C@@H](O)COC[C@@H]2O[C@@H](CC(=O)N3CCOCC3)CC[C@H]21` was tested. Which cytotoxicity call did it give?
Its cytotoxicity call is “inactive”.

How did the cytotoxicity call turn out when `CC(C)C[C@H]1NC(=O)[C@@H](CCCN)NC(=O)[C@H](C(C)C)NC(=O)[C@H]2CCCN2C(=O)[C@@H](Cc2ccccc2)NC(=O)[C@@H](CC(C)C)NC(=O)[C@@H](CCCN)NC(=O)[C@H](C(C)C)NC(=O)[C@H]2CCCN2C(=O)[C@@H](Cc2ccccc2)NC1=O` was run?
The cytotoxicity call was “active”.

For `COc1ccc(NC(=O)Nc2cccc3c2O[C@@H](CN(C)Cc2ccc(Oc4ccccc4)cc2)[C@@H](C)CN([C@@H](C)CO)C3=O)cc1`, which cytotoxicity call is on record?
The cytotoxicity call was “inactive”.

`C[C@@H]1CCCCO[C@@H](CN(C)CC2CC2)[C@@H](C)CN([C@H](C)CO)C(=O)c2cc(NC(=O)Nc3ccc(C(F)(F)F)cc3)ccc2O1` was tested. Which cytotoxicity call did it give?
The cytotoxicity call was “inactive”.

How did the cytotoxicity call turn out when `C[C@@H]1CCCCO[C@H](CN(C)C(=O)CCC(F)(F)F)[C@@H](C)CN([C@H](C)CO)C(=O)c2cc(NC(=O)c3ccccc3)ccc2O1` was run?
The cytotoxicity call was “inactive”.

Which cytotoxicity call does the source give for `CNC(=O)Nc1ccc(-c2nc(N3C[C@H]4CC[C@@H](C3)O4)c3cnn(C4CCC5(CC4)OCCO5)c3n2)cc1` here?
Its cytotoxicity call is “active”.

Which cytotoxicity call does the source give for `O=C(N[C@H](c1ccc(F)cc1)c1ccc2ccccc2n1)C1CCN(Cc2ccc(Oc3ccccc3)cc2)CC1` here?
The cytotoxicity call was “inactive”.

With `COc1nsnc1N1CCOCC1` as the compound, how does the cytotoxicity call read?
Its cytotoxicity call is “inactive”.

Which cytotoxicity call does the source give for `COc1ccc(NC(=O)Nc2cccc3c2O[C@@H](CN(C)Cc2ccc(C(F)(F)F)cc2)[C@H](C)CN([C@H](C)CO)C3=O)cc1` here?
The cytotoxicity call was “inactive”.

With `COc1ccc(S(=O)(=O)Nc2cccc3c2O[C@H](CN(C)S(=O)(=O)c2cn(C)cn2)[C@@H](C)CN([C@@H](C)CO)C3=O)cc1` as the compound, how does the cytotoxicity call read?
The cytotoxicity call was “inactive”.

How did the cytotoxicity call turn out when `C[C@@H]1CN([C@@H](C)CO)C(=O)c2cc(C#Cc3ccccc3F)cnc2O[C@H]1CN(C)C(=O)C1CCOCC1` was run?
Its cytotoxicity call is “inactive”.

Which cytotoxicity call does the source give for `COc1ccc(CCN(C)CCCOc2ccc(S(=O)(=O)c3c(C(C)C)cn4ccccc34)cc2)cc1OC` here?
The cytotoxicity call was “active”.

Which cytotoxicity call does the source give for `COc1cc(Nc2ncc3c(n2)-c2ccc(Cl)cc2C(c2c(F)cccc2OC)=NC3)ccc1C(=O)O` here?
Its cytotoxicity call is “active”.

Which cytotoxicity call does the source give for `Cc1onc(NS(=O)(=O)c2ccccc2-c2ccc(-c3ncco3)cc2CN(C)C(=O)CC(C)(C)C)c1C` here?
Its cytotoxicity call is “inactive”.

For `C[C@H](CO)N1C[C@H](C)[C@H](CN(C)S(=O)(=O)c2cccs2)Oc2ncc(C#CC(C)(C)O)cc2C1=O`, which cytotoxicity call is on record?
The cytotoxicity call was “inactive”.

For `C[C@@H]1CCCCO[C@@H](CN(C)C(=O)NC2CCCCC2)[C@H](C)CN([C@@H](C)CO)C(=O)c2cc(NC(=O)Nc3ccccc3)ccc2O1`, which cytotoxicity call is on record?
Its cytotoxicity call is “inactive”.

Which cytotoxicity call does the source give for `Cc1noc(C)c1NC(=O)N(C)C[C@@H]1Oc2ccc(NS(=O)(=O)c3cn(C)cn3)cc2C(=O)N([C@H](C)CO)C[C@@H]1C` here?
Its cytotoxicity call is “inactive”.

Which cytotoxicity call does the source give for `C[C@H]1CN([C@@H](C)CO)C(=O)Cc2cc(NC(=O)C3CCCCC3)ccc2O[C@@H]1CN(C)C(=O)Nc1ccc(C(F)(F)F)cc1` here?
The cytotoxicity call was “inactive”.

Which cytotoxicity call does the source give for `CC(C)NC(=O)Nc1ccc2c(c1)CC(=O)N([C@H](C)CO)C[C@@H](C)[C@@H](CN(C)Cc1ccc(Oc3ccccc3)cc1)O2` here?
Its cytotoxicity call is “active”.

For `COc1ccc(S(=O)(=O)Nc2ccc3c(c2)C(=O)N([C@@H](C)CO)C[C@H](C)[C@@H](CN(C)C(=O)Nc2c(C)noc2C)OCCCC[C@@H](C)O3)cc1`, which cytotoxicity call is on record?
Its cytotoxicity call is “inactive”.

`C[C@@H]1CN([C@@H](C)CO)C(=O)Cc2cc(NC(=O)CCCCCC(=O)Nc3ccccc3N)ccc2O[C@H]1CN(C)Cc1ccc(-c2ccccc2)cc1` was tested. Which cytotoxicity call did it give?
The cytotoxicity call was “inactive”.

`O=C(C[C@@H]1C[C@@H]2c3cc(NC(=O)NC4CCCC4)ccc3O[C@@H]2[C@@H](CO)O1)NCc1ccc(-c2ccccc2)cc1` was tested. Which cytotoxicity call did it give?
Its cytotoxicity call is “inactive”.

Which cytotoxicity call does the source give for `Cc1ccc(S[C@]2(C(=O)NC(C)C)CC(=O)N(C3CCCCC3)[C@@H]2c2ccc(CO)cc2I)cc1` here?
The cytotoxicity call was “inactive”.

For `NC(=O)CC(N)=S`, which cytotoxicity call is on record?
Its cytotoxicity call is “inactive”.

With `N[C@@H](CC(=O)O)c1cccc([N+](=O)[O-])c1` as the compound, how does the cytotoxicity call read?
Its cytotoxicity call is “inactive”.

Which cytotoxicity call does the source give for `C[C@H](CO)N1C[C@H](C)[C@H](CN(C)C(=O)Nc2ccccc2)OCCCC[C@H](C)Oc2ccc(NC(=O)Nc3cccc4ccccc34)cc2C1=O` here?
The cytotoxicity call was “inactive”.

Which cytotoxicity call does the source give for `NNC(=O)c1cc2ccccc2[nH]1` here?
Its cytotoxicity call is “inactive”.

How did the cytotoxicity call turn out when `C[C@H]1CN([C@@H](C)CO)C(=O)Cc2cc(NC(=O)Nc3ccc(C(F)(F)F)cc3)ccc2O[C@H]1CN(C)Cc1ccc(Oc2ccccc2)cc1` was run?
The cytotoxicity call was “active”.

With `C[C@H]1CN([C@@H](C)CO)C(=O)c2cccc(NC(=O)Nc3ccc(C(F)(F)F)cc3)c2O[C@@H]1CN(C)Cc1ccc(Cl)c(Cl)c1` as the compound, how does the cytotoxicity call read?
Its cytotoxicity call is “active”.

Which cytotoxicity call does the source give for `Cc1noc(C)c1S(=O)(=O)Nc1ccc2c(c1)CC(=O)N([C@@H](C)CO)C[C@H](C)[C@H](CN(C)Cc1ccc(-c3ccccc3)cc1)O2` here?
The cytotoxicity call was “inactive”.

How did the cytotoxicity call turn out when `O=C(N[C@@H]1C=C[C@@H](CC(=O)N2CCOCC2)O[C@@H]1CO)c1ccc2c(c1)OCO2` was run?
Its cytotoxicity call is “inactive”.

With `Cc1ccccc1S(=O)(=O)N1C[C@H](O)COC[C@@H]2O[C@@H](CC(=O)NCc3ccccc3Cl)CC[C@H]21` as the compound, how does the cytotoxicity call read?
Its cytotoxicity call is “inactive”.

For `C[C@H]1CN([C@@H](C)CO)C(=O)Cc2cc(NC(=O)Nc3ccc(F)cc3)ccc2O[C@H]1CN(C)Cc1ccc(Oc2ccccc2)cc1`, which cytotoxicity call is on record?
The cytotoxicity call was “active”.

How did the cytotoxicity call turn out when `C[C@H]1CN([C@@H](C)CO)C(=O)c2cc(NS(=O)(=O)c3ccc(F)cc3)ccc2O[C@H]1CN(C)Cc1ccncc1` was run?
The cytotoxicity call was “inactive”.

For `C[C@@H]1CN([C@@H](C)CO)C(=O)c2cccc(NC(=O)Nc3ccc(F)cc3)c2O[C@H]1CN(C)Cc1ccc(-c2ccccc2)cc1`, which cytotoxicity call is on record?
Its cytotoxicity call is “active”.

How did the cytotoxicity call turn out when `Cc1cc(C(=O)Nc2cccc3c2O[C@@H](CN(C)C(=O)Nc2ccc4c(c2)OCO4)[C@@H](C)CN([C@H](C)CO)C3=O)n(C)n1` was run?
The cytotoxicity call was “inactive”.

Which cytotoxicity call does the source give for `Cc1cccc2ccccc12` here?
The cytotoxicity call was “inactive”.

For `Cc1noc(C)c1S(=O)(=O)Nc1ccc2c(c1)C(=O)N([C@H](C)CO)C[C@H](C)[C@@H](CN(C)S(C)(=O)=O)OCCCC[C@H](C)O2`, which cytotoxicity call is on record?
Its cytotoxicity call is “inactive”.

How did the cytotoxicity call turn out when `CO[C@@H]1CN(C)C(=O)c2cc(NC(=O)C3CC3)ccc2OC[C@H](C)N(C(=O)C2CCOCC2)C[C@H]1C` was run?
Its cytotoxicity call is “inactive”.

With `C[C@@H]1CCCCO[C@H](CN(C)S(=O)(=O)c2ccc(Cl)cc2)[C@@H](C)CN([C@H](C)CO)C(=O)c2cc(NC(=O)Nc3ccc4c(c3)OCO4)ccc2O1` as the compound, how does the cytotoxicity call read?
Its cytotoxicity call is “inactive”.

For `COCCNC(=O)C[C@H]1CC[C@H]2[C@@H](COC[C@@H](O)CN2C(=O)Nc2ccc3c(c2)OCO3)O1`, which cytotoxicity call is on record?
Its cytotoxicity call is “inactive”.

With `C[C@@H]1CN([C@@H](C)CO)C(=O)c2cc(NC(=O)Nc3ccccc3)ccc2O[C@@H]1CN(C)Cc1ccc(C(F)(F)F)cc1` as the compound, how does the cytotoxicity call read?
Its cytotoxicity call is “inactive”.

For `COCC(=O)Nc1ccc2c(c1)C(=O)N(C)C[C@@H](OC)[C@@H](C)CN(Cc1ccccc1OC)[C@@H](C)CO2`, which cytotoxicity call is on record?
Its cytotoxicity call is “inactive”.

For `Cc1ccc(S(=O)(=O)Nc2ccc3c(c2)C(=O)N([C@@H](C)CO)C[C@H](C)[C@@H](CN(C)Cc2ccc(Cl)c(Cl)c2)OCCCC[C@@H](C)O3)cc1`, which cytotoxicity call is on record?
The cytotoxicity call was “active”.

`C[C@H](CO)N1C[C@H](C)[C@@H](CN(C)S(=O)(=O)c2cn(C)cn2)Oc2ccc(NC(=O)CCC(F)(F)F)cc2CC1=O` was tested. Which cytotoxicity call did it give?
The cytotoxicity call was “inactive”.

How did the cytotoxicity call turn out when `C[C@@H]1CCCCO[C@@H](CN(C)Cc2ccc(C(F)(F)F)cc2)[C@H](C)CN([C@H](C)CO)C(=O)c2cc(NC(=O)c3ccncc3)ccc2O1` was run?
Its cytotoxicity call is “inactive”.

With `C[C@H]1CN([C@@H](C)CO)C(=O)c2cc(C#Cc3ccccc3F)cnc2O[C@H]1CN(C)C(=O)Cc1cccnc1` as the compound, how does the cytotoxicity call read?
Its cytotoxicity call is “inactive”.

`O=C(C[C@H]1C[C@H]2c3cc(NS(=O)(=O)c4ccc(F)cc4)ccc3O[C@H]2[C@@H](CO)O1)NCc1ccccc1F` was tested. Which cytotoxicity call did it give?
Its cytotoxicity call is “inactive”.

For `C[C@H](CO)N1C[C@H](C)[C@@H](CN(C)Cc2ccc(-c3ccccc3)cc2)Oc2c(NC(=O)Nc3ccccc3)cccc2C1=O`, which cytotoxicity call is on record?
The cytotoxicity call was “inactive”.

— the antibiotic and cytotoxicity screens of Wong et al. (2023)
